Screens (PubChem)
NPR1 activator = GC-A (human) enzyme activation | P16066 | 370,000 tested, 0.14% active | AID 1671463 | activation, % at 10 µM | HEK293 GC-A cells, cGMP TR-FRET, EC30 ANP; 0% at EC30 ANP, 100% saturating ANP; in the data active = activation above about 40%
Target sequence (P16066 whole entry, looked up): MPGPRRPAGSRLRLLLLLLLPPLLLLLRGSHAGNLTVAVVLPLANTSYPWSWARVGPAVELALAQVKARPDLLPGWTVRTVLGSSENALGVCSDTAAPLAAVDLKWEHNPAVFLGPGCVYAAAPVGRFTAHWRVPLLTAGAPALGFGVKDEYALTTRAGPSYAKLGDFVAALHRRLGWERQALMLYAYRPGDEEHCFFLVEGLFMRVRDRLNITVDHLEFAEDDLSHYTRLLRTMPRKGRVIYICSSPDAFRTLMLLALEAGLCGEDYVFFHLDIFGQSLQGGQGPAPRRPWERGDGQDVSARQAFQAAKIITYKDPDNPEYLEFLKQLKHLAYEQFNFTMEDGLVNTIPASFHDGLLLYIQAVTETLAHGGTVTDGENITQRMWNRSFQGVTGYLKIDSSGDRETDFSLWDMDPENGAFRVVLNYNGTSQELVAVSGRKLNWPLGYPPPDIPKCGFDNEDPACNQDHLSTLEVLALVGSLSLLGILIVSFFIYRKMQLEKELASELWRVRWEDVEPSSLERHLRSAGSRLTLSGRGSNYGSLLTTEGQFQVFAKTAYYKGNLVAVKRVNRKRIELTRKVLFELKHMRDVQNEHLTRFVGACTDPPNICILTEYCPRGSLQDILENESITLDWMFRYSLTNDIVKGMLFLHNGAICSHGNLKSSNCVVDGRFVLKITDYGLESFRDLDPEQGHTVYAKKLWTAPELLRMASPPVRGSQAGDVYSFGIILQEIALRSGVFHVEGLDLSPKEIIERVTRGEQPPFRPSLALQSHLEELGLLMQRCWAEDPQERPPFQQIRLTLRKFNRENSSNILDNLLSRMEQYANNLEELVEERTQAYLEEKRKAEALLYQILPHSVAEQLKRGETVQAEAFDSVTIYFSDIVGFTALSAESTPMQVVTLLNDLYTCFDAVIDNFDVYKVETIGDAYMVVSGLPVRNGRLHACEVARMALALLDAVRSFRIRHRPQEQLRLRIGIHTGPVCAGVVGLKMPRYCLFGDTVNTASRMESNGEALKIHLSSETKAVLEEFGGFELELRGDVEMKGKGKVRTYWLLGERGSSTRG
Efflux pump inh = blocks antifungal efflux pumps in multiplex yeast assay; 330,000 tested, 0.44% active; S. cerevisiae Candida pump triplex, Nile Red efflux; AID 485275; inhibition, % at 10 µM;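 active = plate passing quality check with inhibition over a set limit, or well fluorescence over plate mean plus 4 SD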;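 also: Nile Red retained in pooled yeast measured as flow cytometry median fluorescence; 0% = buffer negative control and 100% = Enniatin B positive control; higher means more Nile Red kept so more efflux inhibition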
V-ATPase pHluor = regulators of yeast V-ATPase proton transport | S. cerevisiae, pHLuorin cytosolic pH fluorescence | response, % at 10 µM | 350,000 tested, 0.37% active; in the data active = response mostly above about 7.3%, no sharp cut-off; inactive = mostly below about 5.4%; also: actives read high
GC-B act = GC-B (human) receptor activation; P20594; AID 1920062; activation, % at 10 µM; 370,000 tested, 0.11% active; HEK293-GC-B cells, CNP EC30, cGMP TR-FRET; 0% at EC30 CNP, 100% saturating CNP;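 active = activation at 10 µM reaching about 35% in either raw or pattern-adjusted values, limit read from the data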
NSD2 HMT inh = inhibitors of human histone methyltransferase NSD2 | inhibition, % at 12.5 µM | O96028 | NSD2 peptide methylation, AlphaScreen, 120 min | 310,000 tested, 0.54% active; in the data active = inhibition above about 50%
Rce1 inh = inhibitors of yeast Ras-converting enzyme; Q03530; yeast membranes, quenched prenylated peptide cleavage fluorescence; calls only; 290,000 tested, 0.27% active;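 active = fall in fluorescence gain of 50% or more versus controls, with final raw signal at or below 3038400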;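 also: plate controls were neutral control wells for no effect and wells lacking membranes for full effect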
An asterisk follows results filed as active. The list is not random: actives were taken first. Their share in the collection is about 1.6%.

CC(Cc1ccc(O)cc1)NCC(O)c1ccc(O)c(O)c1 (stereo not drawn) was read as NPR1 activator -3, V-ATPase pHluor 3, GC-B act -3 and NSD2 HMT inh 126*.
CC(C)(C)n1nnnc1C1CN=C(c2ccccc2)c2cc(Cl)ccc2N1 (stereo not drawn) was read as NPR1 activator -4 and GC-B act -8.
For CC[C@@H]1C[C@H]2CC[C@H](O2)[C@H](C)C(=O)O[C@@H](C)C[C@@H]2CC[C@@H](O2)[C@@H](C)C(=O)O[C@H](C)C[C@H]2CC[C@H](O2)[C@H](C)C(=O)O[C@@H](C)C[C@@H]2CC[C@@H](O2)[C@@H](C)C(=O)O1 the results were NPR1 activator -9 and GC-B act -6.
CCOC(=O)c1c(C)n(Cc2ccc(F)cc2)c2ccc(O)cc12 was read as NPR1 activator 67*, Efflux pump inh 0, V-ATPase pHluor -4, GC-B act 7, NSD2 HMT inh 0 and Rce1 inh inactive.
COC(=O)[C@@]1(O)c2c(oc3cccc(O)c3c2=O)C=C[C@H]1O was read as NPR1 activator 9 and GC-B act -3.
O=C1NC(=O)N(c2ccccc2)C(=O)/C1=C\c1ccc([N+](=O)[O-])o1 was read as Efflux pump inh 0 and Rce1 inh inactive.
O=[N+]([O-])c1ccc(C[n+]2c(-c3ccccc3)cc(-c3ccccc3)cc2-c2ccccc2)cc1 was read as NPR1 activator 2, Efflux pump inh 0, V-ATPase pHluor -4, GC-B act 3 and Rce1 inh active.
CN1C(=O)NC(=O)/C(=C/c2ccc([N+](=O)[O-])s2)C1=O was read as NPR1 activator 11, Efflux pump inh 0, V-ATPase pHluor 130*, GC-B act 3, NSD2 HMT inh 37 and Rce1 inh inactive.
Screening Cn1c(O)c(/C=C2\C=Nc3ccc(Br)cc32)c(=O)n(C)c1=O returned NPR1 activator 9, Efflux pump inh 0, V-ATPase pHluor -2, GC-B act 7, NSD2 HMT inh -2 and Rce1 inh inactive.
`COc1ccc(-n2c(O)c(/C=C3\C=Nc4ccc(Br)cc43)c(=O)[nH]c2=O)cc1` gave NPR1 activator 41*, Efflux pump inh 0, V-ATPase pHluor 1, GC-B act 30, NSD2 HMT inh 12 and Rce1 inh inactive.
OCC[n+]1c2ccccc2nc2ccc(N3CCOCC3)cc21 was read as NPR1 activator -28, Efflux pump inh 0, V-ATPase pHluor -1, GC-B act -18, NSD2 HMT inh 82* and Rce1 inh inactive.
Screening C/C(=N\N1CCCCCC1)c1c(O)n(-c2ccccc2)c(=O)[nH]c1=O returned NPR1 activator 2, Efflux pump inh 0, V-ATPase pHluor 0, GC-B act -2, NSD2 HMT inh 1 and Rce1 inh inactive.
For COC(=O)c1c(C)n(Cc2ccc3c(c2)OCO3)c2ccc(O)cc12 the results were NPR1 activator 78*, Efflux pump inh 0, V-ATPase pHluor -3, GC-B act 22, NSD2 HMT inh 0 and Rce1 inh inactive.
`CN1CC(C(=O)c2ccc(Cl)cc2)C(c2ccc(N(C)C)cc2)C1` (stereo not drawn) gave NPR1 activator -24, Efflux pump inh 0, V-ATPase pHluor 5, GC-B act -18, NSD2 HMT inh 36 and Rce1 inh inactive.
COc1ccc(Cc2cn(C)c(N)n2)cc1 was read as NPR1 activator 2 and GC-B act 4.
For C[C@H](NC(=O)OCc1ccccc1)[P+](=O)O the results were NPR1 activator -2 and GC-B act 4.
`CC(=O)c1c(C)n(CCCOC(C)C)c2ccc(O)cc12` gave NPR1 activator 11, Efflux pump inh 0, V-ATPase pHluor -3, GC-B act 5, NSD2 HMT inh 1 and Rce1 inh inactive.
For CN1CC(C(=O)c2ccc(Cl)cc2)C(c2ccc(Cl)cc2Cl)C1 (stereo not drawn) the results were NPR1 activator -58, Efflux pump inh 0, V-ATPase pHluor -3, GC-B act -17, NSD2 HMT inh 0 and Rce1 inh active.
Screening CCOC(=O)c1c(C)n(Cc2ccco2)c2ccc(O)cc12 returned NPR1 activator 50*, Efflux pump inh 0, V-ATPase pHluor 4, GC-B act -2, NSD2 HMT inh 2 and Rce1 inh inactive.
CC12CCC3C(CCC4(O)CC(O)CCC34C=O)C1(O)CCC2C1=CC(=O)OC1 (stereo not drawn) was read as NPR1 activator 2, V-ATPase pHluor 4, GC-B act 1 and NSD2 HMT inh -1.
For Cc1ccc(OC(=O)N(C)C[C@@H]2OCc3ccccc3-c3c(n(C)c4ccccc34)C(=O)N([C@H](C)CO)C[C@H]2C)cc1 the results were NPR1 activator -3 and GC-B act 1.
O=C1NC(=O)C(=Cc2ccc(-c3cc(Cl)ccc3[N+](=O)[O-])o2)C(=O)N1 was read as NPR1 activator 50*, V-ATPase pHluor 4, GC-B act 17, NSD2 HMT inh 50 and Rce1 inh inactive.
CCOC(=O)c1c(C)n(Cc2ccc3c(c2)OCO3)c2ccc(O)cc12 was read as NPR1 activator 79*, Efflux pump inh 0, V-ATPase pHluor -2, GC-B act 28, NSD2 HMT inh -1 and Rce1 inh inactive.
Screening C[n+]1c(-c2ccccc2)c2cc(N)ccc2c2ccc(N)cc21 returned NPR1 activator -19, Efflux pump inh 8.5*, V-ATPase pHluor 4, GC-B act -14 and Rce1 inh inactive.
Screening O=C(NCCN1CCC2(CC1)C(=O)NCN2c1ccccc1)c1ccc(F)c(F)c1 returned NPR1 activator -4 and GC-B act -11.
CN1C(=O)NC(=O)/C(=C\c2ccc([N+](=O)[O-])o2)C1=O was read as Efflux pump inh 0, V-ATPase pHluor -1, NSD2 HMT inh active and Rce1 inh inactive.
O=C1NC(=O)N(c2ccccc2)C(=O)/C1=C\c1ccc([N+](=O)[O-])s1 was read as NPR1 activator -3, Efflux pump inh 0, V-ATPase pHluor 136*, GC-B act 4, NSD2 HMT inh 22 and Rce1 inh inactive.
For COc1ccc(OC)c(N2C(=O)NC(=O)/C(=C\c3ccc([N+](=O)[O-])s3)C2=O)c1 the results were NPR1 activator -4, Efflux pump inh 0, V-ATPase pHluor 133*, GC-B act -4, NSD2 HMT inh 38 and Rce1 inh inactive.
Cc1ccnc(-n2c(-c3ccco3)nc3ccccc3c2=O)c1 was read as NPR1 activator 1, Efflux pump inh 0, V-ATPase pHluor 5, GC-B act 4, NSD2 HMT inh -1 and Rce1 inh active.
CN(c1ccc(O)cc1)c1ccc([N+](=O)[O-])c2nonc12 was read as NPR1 activator -2, GC-B act -4 and NSD2 HMT inh 53*.
